NIH3T3 tox: Cytotoxic Profiling in NIH 3T3 Cell Line of Diverse Libraries Using Quantitative High-Throughput Screening | NIH 3T3 viability, CellTiter-Glo ATP luminescence, 48-72 h | 94,000 compounds, 4.3% hits | Potency, µM (series often up to 96.7 µM), without a hit: at the top dose activity change, negative = cytotoxicity, usual class: inhibitors; also: nearly all actives have a fitted effect of over 55% in size
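Cytotoxicity is measured as loss of cellular ATP: NIH 3T3 cells (400/well) are exposed to compound for 48 or 72 hr at 37 °C, then CellTiter-Glo luminescence is imaged after 10 min at room temperature.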
hNpr1 antagonist: Natriuretic polypeptide receptor (hNpr1) antagonism - Primary qHTS; Atrial natriuretic peptide receptor 1 (Homo sapiens), P16066; HEK293 hNpr1 GloSensor cGMP, ANP-stimulated luminescence; Potency, µM (titrated, usually from 46.3 µM), inactives show at the top dose activity change, negative = inhibition, usual class: inhibitors; 76,000 compounds, 1.6% hits; AID 1347048, 2019; calls by dose curve; also: nearly all actives have a fitted effect of over 60% in size
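HEK293 cells stably expressing human Npr1 and cGMP GloSensor pGS-40F, loaded 2 h with 2% GloSensor reagent, given compound 30 min at room temperature. Luminescence read before and 20 min after 0.1 nM hNppA.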
Luciferase inh: Firefly luciferase inhibition profiling of diverse chemical library using quantitative high-throughput screening | Luciferin 4-monooxygenase (Photinus pyralis), P08659 | purified P. pyralis luciferase, luminescence, biochemical | Potency, µM (series often up to 115 µM), actives largely listed as inhibitors | 76,000 compounds, 2.5% hits | AID 1347043, 2019; also: nearly all actives have a fitted effect of over 65% in size
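Cell-free enzyme assay, 10nM P. pyralis luciferase, luciferin and ATP each at 10uM. Inhibition profiled over a 6-point titration, read as luminescence.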
HEK293 tox: Cytotoxic Profiling in HEK 293 Cell Line of Diverse Libraries Using Quantitative High-Throughput Screening; HEK 293 viability, ATP luminescence (CellTiter-Glo), 48-72 h; Potency, µM (series often up to 115 µM), for the others: top-dose activity change, negative = cytotoxicity, most hits filed as inhibitors; 94,000 compounds, 6.6% hits; also: nearly all actives have a fitted effect of over 60% in size
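ATP-coupled CellTiter-Glo luminescence served as viability read-out, recorded 10 min after reagent addition at room temperature. HEK 293 cells, 250 cells/well, had been incubated with pintool-transferred compound for 48 or 72 hr at 37 degree Celsius.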
Active calls of the source: *; i = inactive; ? = inconclusive; nt = not tested or not shown; [ ] = dose if it differs, or a comment. Rows were chosen to be rich in hits. Some 11% of all compounds tested hit in one or more screens of this group. Unless noted, calls follow the shape of the dose curve; as a rule, active = well fitted curve in the direction sought with a large enough effect; inconclusive = small, poorly fitted or top-dose-only effect, or another doubt; inactive = no such curve, though single readings can be large; an effect the other way counts as inactive or inconclusive. % is scaled to controls: 0 for no effect and ±100 for the full control effect; potency is read from the fitted curve at half-maximal effect.

SMILES	NIH3T3 tox	hNpr1 antagonist	Luciferase inh	HEK293 tox
COc1cccc(C(=O)N2CCC(c3nn(-c4ccccn4)c(=O)[nH]3)CC2)c1	-7%	nt	nt	i
CN(Cc1ccc(-c2ccccc2)cc1)Cc1ccccn1	?	-20%[70.6 µM]	50µM*	50µM*
Cc1ccc(C(=O)N2CCN(c3ccc4nnc(C)n4n3)CC2)cc1	?	nt	nt	-16%[172 µM]
c1ccc(CN2CCC[C@H]2c2nc(-c3ccnc(N4CCOCC4)c3)no2)nc1	35µM*	-6%[70.6 µM]	i	?
CNC(=O)c1cc(C2CC2)nc2c1c(C1CCN(C(=O)c3ccccc3)CC1)nn2C	-5%	nt	nt	i
CC(C)CNC(=O)c1cc(-c2ccc(F)cc2)c2nncn2n1	45µM*	nt	nt	?
Cc1nn(-c2ccccc2)c2c1C(C(C)C)N(C1CCN(C(=O)c3ccccn3)C1)C2=O (centres undefined)	-21%	nt	nt	45µM*
Cc1ccc(-c2cccc(CN3CCCC3C(=O)NC3CC3)c2)cc1Cl (centres undefined)	35µM*	nt	nt	32µM*
Oc1ccccc1CN1CCNc2cnc(OCc3cccnc3)cc2C1	-19%[138 µM]	?	i	100µM*
O=C(NC[C@H]1OC[C@@H](N(Cc2ccccn2)Cc2ccccn2)[C@@H]1O)C1CC1	-2%[174 µM]	6%[70.6 µM]	i	i
C[S+](=O)([O-])c1cccc(-c2nnc3ccc(C(=O)NC4CCCC4)cn23)c1	-10%	nt	nt	1%
O=C(NCCc1cccs1)c1cc2n(n1)CC(c1ccc(Cl)cc1)OC2 (centres undefined)	?	?	i	?
CN(C(=O)c1ccc2cccc(F)c2n1)C1CCCN(CCCc2ccccc2)C1 (centres undefined)	?	15%	i	?
CCN(C)C(=O)CCc1c(C)nn(-c2ccccc2)c1Oc1ccccc1F	?	-17%	i	40µM*
O=C1OCC2(CCN(Cc3cccc(OC(F)(F)F)c3)C2)N1c1ccncc1 (centres undefined)	?	7%[70.6 µM]	i	100µM*
c1ccc(CCCN2CC[C@H](c3nc4ccccc4[nH]3)C2)cc1	?	-21%[70.6 µM]	?	?
Cc1c(CN(C)Cc2cccc(C(=O)Nc3ccc(C#N)cc3)c2)cnn1C	-29%	-12%	i	50µM*
CN1CCN(c2ccc(-c3cc4c(ccn4C)c(C(=O)NCC4CCOCC4)n3)cc2)CC1	20µM*	2%	35µM*	?
Cc1nn(-c2ccccc2)c2c1C(C(C)C)N(C1CCN([S+](=O)([O-])c3c(C)noc3C)CC1)C2=O (centres undefined)	-16%	nt	nt	-3%
O=C(O)[C@]12CCCN[C@@H]1CCN(c1cc(N3CCOCC3)ncn1)C2	-1%	8%	i	-2%
Cc1nn(-c2ccccc2)c2c1C(C)N(C1CCN(C(=O)c3ccc(Cl)nc3)CC1)C2=O (centres undefined)	35µM*	nt	nt	?
O=C(NCc1cccc(Cl)c1)c1nc2cccnc2n(CCc2ccccc2)c1=O	?	nt	nt	35µM*
Fc1ccc2c(c1)nc1n2[C@@H](CNC2CCC2)COC1	71µM*	2%[70.6 µM]	i	?
Cc1ccc(C(=O)NC2CCCN(c3cc(-c4ccccc4)[nH]n3)C2)s1 (centres undefined)	?	-11%	?	?
COc1ccc(C(=O)NCCC2CCN(C(=O)Nc3ccc(C)cc3)CC2)cc1	-21%	-21%	?	2%
SMILES	NIH3T3 tox	hNpr1 antagonist	Luciferase inh	HEK293 tox
CCCN1CCC(N2CCC(C(=O)Nc3cccc(-c4cccc(F)c4)c3)CC2)CC1	25µM*	-20%	i	22µM*
Cc1ccc(-c2cc(C(=O)NCC(F)(F)F)c3cnn(C)c3n2)c(C)c1	-24%	nt	nt	?
COCCC1(N(C)C)CCN(C(=O)Cc2ccccc2)CC1	i	4%	i	0%
O=C(Cc1ccc(F)cc1)NC1CCN(CCn2nc3n(c2=O)CCCC3)C1 (centres undefined)	i	nt	nt	-1%
O=C(c1ccccc1Cl)N1CCN(c2cc(-c3ccccc3)[nH]n2)CC1	?	-13%	i	20µM*
O=C(NC1CCC1)c1ccc2c(c1)C1(CCN(CC3CC3)C1)CN2Cc1ccccc1 (centres undefined)	?	-13%[70.6 µM]	i	56µM*
COCCN1CCOc2nc(-c3cccc(OC(F)(F)F)c3)ncc2C1=O	?	-24%[70.6 µM]	16µM*	?
CCNC(=O)N1CCC(OC2CCN(Cc3ccccc3)CC2)CC1	-4%	-2%	i	-7%
O=c1cc(N2CCOCC2)oc2c(NCc3cnccn3)nccc12	100µM*	4%[70.6 µM]	i	-3%[172 µM]
O=C(NCc1ccc(Cl)cc1)c1ccc2nnc(C3CCCC3)n2c1	32µM*	nt	nt	?
Cc1ccc(CNC(=O)c2ccc3c(c2)CN(C2CCN(CC(C)C)CC2)CCO3)cc1	-27%	-2%	i	?
O=C1c2c(nc(CNCC3CC3)n2Cc2ccccc2)NCCN1Cc1ccccc1	?	0%[70.6 µM]	i	?
CCOc1ccccc1CN1CCC(N2CCCC(C(=O)NC3CC3)C2)CC1 (centres undefined)	-11%	1%	i	-25%
O=C(Nc1ccccc1)N1CCC2(CC1)SCC(=O)N2c1ccc(Cl)cc1	?	-4%	22µM*	?
COc1ccccc1-c1ccc(C(=O)N2CCC(C(=O)NCc3cccc(Cl)c3)CC2)cc1	?	nt	nt	20µM*
O=C(NCc1cccc(Cl)c1)c1noc(-c2ccc(F)cc2)n1	25µM*	3%	i	?
CNC(=O)[C@@H]1C[C@H](Oc2cccnc2)CN1C(=O)C(C)C	-22%	-10%	i	-15%
CN1CCC2(C1)CN(Cc1ccccc1)c1ccc(C(=O)Nc3ccn(C)n3)cc12 (centres undefined)	?	3%[70.6 µM]	i	?
O=C(NCCc1ccc(Cl)cc1)c1ccc2nnc(C3CCCC3)n2c1	35µM*	nt	nt	?
COc1ccc(-c2nnc3ccc(N4CCc5ccccc5C4)nn23)nc1	?	-4%[70.6 µM]	i	56µM*
O=C(Nc1ccccc1F)N1CCC2(CCC2N2CCOCC2)CC1 (centres undefined)	0%	nt	nt	3%
COc1ncccc1-c1cc(C(=O)N2CCC(OC)CC2)c2c(c1)ncn2C	?	1%[70.6 µM]	i	-17%[172 µM]
COc1ccccc1-c1cnc2n[nH]c(-c3ccc4c(c3)OCO4)c2n1	35µM*	?	i	35µM*
COc1ccc(CCNC(=O)c2ccc(N3CC4CC(C3)[C@H]3CCCC(=O)N3C4)nc2)cc1OC (some centres undefined)	-9%	1%	i	-22%

Screens (PubChem BioAssay)
